Screens: PubChem, National Center for Advancing Translational Sciences (NCATS)
In the library only some 7.5% were active in any assay of this set; here they are far more common.
HCV inhibitor: qHTS Assay for Inhibitors of Hepatitis C Virus (HCV); hit rate 3.4% among 340,000; AID 651820, 2012; Potency, µM (top dose mostly 41.8 µM), inactives show at the top dose activity change, negative = inhibition, actives largely listed as inhibitors; Huh7.5.1 HCVcc-Cre infection, luciferase reporter, 44 h; further: potency means the concentration at half of the fitted maximal effect
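A cell-based infection assay in which seeded cells (1,000 per well) receive test compound after 4 h, are inoculated with HCVcc-Cre at approximately 0.5 moi, and are incubated 44 h before luminescence detection.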
HCMV inh: qHTS Assay for inhibitors of the human cytomegalovirus (HCMV) | HFF cells, HCMV-luciferase reporter, 72 h; hits give low values | AID 1259415, 2018 | hit rate 4.5% among 410,000 | activity change, negative = inhibition, % at 57.5 µM; in the data active means activity change below about -60%; inconclusive means no clear call, values can overlap the other calls; inactive means above about -39%
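Inhibition of viral replication was scored as loss of reporter luminescence in HFFs infected with HCMV-luciferase (MOI 1 PFU/cell) for 72 h; compounds tested at 2 doses, normalized to buffer and Salinomycin controls.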
FBPA Giardia inh: qHTS Assay for Inhibitors of Fructose-1,6-bisphosphate Aldolase from Giardia Lamblia. Potency, µM (highest dose often 59.6 µM), inactives show at the highest dose activity, negative = inhibition, hits mostly inhibitors. hit rate 0.71% among 290,000. purified Giardia FBPA. A8B2U2; further: potency means the concentration at half of the fitted maximal effect; nearly all actives have a fitted effect of over 55% in size
Target sequence (A8B2U2 whole entry, looked up): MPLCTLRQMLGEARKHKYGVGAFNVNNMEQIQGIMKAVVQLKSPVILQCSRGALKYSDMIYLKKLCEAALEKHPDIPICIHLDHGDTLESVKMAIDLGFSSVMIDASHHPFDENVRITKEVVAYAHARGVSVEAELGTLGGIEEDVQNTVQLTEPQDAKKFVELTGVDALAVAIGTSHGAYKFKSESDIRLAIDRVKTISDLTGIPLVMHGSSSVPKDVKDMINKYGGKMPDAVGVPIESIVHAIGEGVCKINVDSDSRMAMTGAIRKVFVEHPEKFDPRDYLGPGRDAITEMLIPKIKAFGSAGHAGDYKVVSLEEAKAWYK
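Giardia FBPA (40 nM reagent) was preincubated 10 min at RT with compound (up to 57.5 uM final), then substrate plus GAPDH/TPI/NAD/arsenate coupling system with diaphorase/resazurin was added; resorufin fluorescence (525/598 nm) was read after 20 min.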
VACV mCherry inh: qHTS for Stage-Specific Inhibitors of Vaccinia Orthopoxvirus: mCherry Reporter Primary qHTS; hit rate 0.63% among 310,000; Potency, µM (doses to about 36.5 µM), for inactives: top-dose activity change, negative = inhibition, usual class: inhibitors; Vaccinia virus mCherry reporter infection, fluorescence; calls by dose curve; tested in A549 cells; further: potency means the concentration at half of the fitted maximal effect; nearly all actives have a fitted effect of over 35% in size
Vaccinia Venus: qHTS for Stage-Specific Inhibitors of Vaccinia Orthopoxvirus: Venus Reporter Primary qHTS; Vaccinia virus Venus reporter expression, fluorescence; Potency, µM (series often up to 36.5 µM), inactives show top-dose activity change, negative = inhibition, most hits filed as inhibitors; hit rate 0.46% among 330,000; AID 720580, 2013; calls by dose curve; tested in A549 cells; further: potency means the concentration at half of the fitted maximal effect; nearly all actives have a fitted effect of over 30% in size
FMDV inh: High Throughput Screening for Foot and Mouth Disease Virus Antivirals. FMDV antiviral cell-based qHTS. Potency, µM (titrated, usually from 57.9 µM), for inactives: at the highest dose activity change, negative = inhibition, most hits filed as inhibitors. hit rate 1.2% among 410,000. AID 1159524, 2015; calls by dose curve; tested in HEK293T cells; further: read-out not given here; potency means the concentration at half of the fitted maximal effect; nearly all actives have a fitted effect of over 45% in size
Active calls of the source: *; [ ] = remark or other dose. Unless noted, the call rests on the fitted dose curve; in most records, active means well fitted curve in the direction sought with a large enough effect; inconclusive means small, poorly fitted or top-dose-only effect, or another doubt; inactive means no such curve, though single readings can be large; an effect the other way counts as inactive or inconclusive. On the % scale 0 is the no-effect control and ±100 the full control effect.

How did Cc1ccc(C)c(NC(=O)Cn2c(=O)n(CCC(C)C)c(=O)c3cccnc32)c1 do in these assays?
HCMV inh: 15; VACV mCherry inh: inactive; Vaccinia Venus: -8%; FMDV inh: 10%

How did C/C(=N\Nc1cc(C)nc(-c2ccccc2O)n1)c1ccccc1O do in these assays?
HCV inhibitor: 11µM*; HCMV inh: -38; FBPA Giardia inh: -8%; FMDV inh: -21%

How did O=C(Cc1ccc(Cl)cc1)c1c[nH]c(C(=O)NCCCN2CCOCC2)c1 do in these assays?
HCV inhibitor: 8%; HCMV inh: inconclusive; FBPA Giardia inh: -2%; VACV mCherry inh: inactive; Vaccinia Venus: 0%; FMDV inh: -11%

What do the screens show for `Cc1ccc(NC(=O)c2ccc(Cl)c(S(=O)(=O)N3CCc4ccccc43)c2)nc1`?
HCV inhibitor: inconclusive; HCMV inh: -79*; VACV mCherry inh: -8%; Vaccinia Venus: -22%; FMDV inh: -27%

Results for COc1ccc(-c2cc(OC(=O)c3ccccc3C)c3c(C)oc(C)c3c(=O)c2)cc1 ?
HCMV inh: 34; VACV mCherry inh: -9%; Vaccinia Venus: 43%; FMDV inh: -4%

Results for COCCn1c(=S)[nH]c2cc(C(=O)N3CCc4ccccc43)ccc2c1=O ?
HCV inhibitor: inconclusive; HCMV inh: -70*; FBPA Giardia inh: -7%; FMDV inh: 7.9µM*

What do the screens show for `Cc1cccc(NCc2ccc(O)c3ncccc23)c1`?
HCV inhibitor: 7.1µM*; HCMV inh: -84*; FBPA Giardia inh: -8%; VACV mCherry inh: inconclusive; Vaccinia Venus: -20%; FMDV inh: -21%

What do the screens show for `CC(=O)c1cnn(-c2nc3c(C)cccc3s2)c1C`?
HCV inhibitor: 4%; HCMV inh: -99*; FBPA Giardia inh: 1%; Vaccinia Venus: 0%; FMDV inh: 40%

How did O=c1ccnc(Nc2ccc([N+](=O)[O-])cc2)[nH]1 do in these assays?
HCV inhibitor: -20%; HCMV inh: -71*; VACV mCherry inh: -4%; Vaccinia Venus: 7%; FMDV inh: -7%

How did O=C(NNc1ccc(F)cc1F)c1cccs1 do in these assays?
VACV mCherry inh: -9%; Vaccinia Venus: -13%

How did CC(C)(C)C(=O)NC(NC(=S)Nc1sc2c(c1C#N)CCCC2)C(Cl)(Cl)Cl (stereo not given) do in these assays?
HCV inhibitor: inconclusive; HCMV inh: 75; FMDV inh: -23%

Results for COc1ccc(C(CNC(=O)COc2ccc(F)cc2Br)N2CCCC2)cc1 (stereo not given) ?
HCV inhibitor: inconclusive; HCMV inh: -61*; FBPA Giardia inh: -1%; VACV mCherry inh: -7%; Vaccinia Venus: -10%; FMDV inh: -24%

Results for CC(=O)c1ccc(NC(=O)C(C)OC(=O)c2ccc(NS(=O)(=O)c3ccc(F)c(F)c3)cc2)cc1 (stereo not given) ?
HCV inhibitor: 13µM*; HCMV inh: -37; FBPA Giardia inh: 16%; VACV mCherry inh: -17%; Vaccinia Venus: -6%; FMDV inh: -6%

Results for CC1CCC(C(=O)O)NC1c1cccc(N2CCOCC2)c1 (stereo not given) ?
FBPA Giardia inh: -2%[12.9 µM]

How did COc1ccc(CC(N)c2csc(NC(=O)c3ccc(OC)cc3)n2)cc1 (stereo not given) do in these assays?
HCMV inh: -16; VACV mCherry inh: 2%; Vaccinia Venus: -11%; FMDV inh: -31%

Results for Cc1cc(C)n(-c2nc(NC(C)C)nc(NC(C)(C)C)n2)n1 ?
VACV mCherry inh: -11%; Vaccinia Venus: -18%

What do the screens show for `COC(=O)C1=C(C)N(Cc2ccccc2)C(=NCCc2c[nH]c3ccccc23)N[C@H]1c1ccccc1`?
HCV inhibitor: inconclusive; FBPA Giardia inh: 6%; VACV mCherry inh: -21%; Vaccinia Venus: -19%; FMDV inh: inconclusive

How did C/[N+]([O-])=C\c1cccc(OCCN2CCN(c3ncc(C(F)(F)F)cc3Cl)CC2)c1 do in these assays?
HCV inhibitor: 25µM*; HCMV inh: -74*; FBPA Giardia inh: 0%; VACV mCherry inh: -14%; Vaccinia Venus: -7%; FMDV inh: inconclusive

How did O=C(NCc1ccc(OC(F)(F)F)cc1)c1cc(-c2ccccc2)nn1CC1CC(c2cccnc2)=NO1 (stereo not given) do in these assays?
HCV inhibitor: inconclusive; HCMV inh: -67*; VACV mCherry inh: inactive; Vaccinia Venus: -20%; FMDV inh: -10%

Results for Cc1ccccc1OCC(=O)Nc1ccc(N2CCN(C)CC2)c(Cl)c1 ?
HCV inhibitor: -23%; HCMV inh: 29; FBPA Giardia inh: -11%; VACV mCherry inh: -13%; Vaccinia Venus: -1%; FMDV inh: 39%

How did Cc1ccc(C)c(OCC(=O)OCC(=O)Nc2c(C)nn(-c3ccccc3)c2C)c1 do in these assays?
HCV inhibitor: 3%; HCMV inh: -11; VACV mCherry inh: -13%; Vaccinia Venus: -15%; FMDV inh: -2%

Results for COc1ccc(CNc2nn3c(-c4cccc(C(=O)N(C)C)c4)cnc3s2)cc1 ?
HCMV inh: -66*; VACV mCherry inh: -20%; Vaccinia Venus: -19%; FMDV inh: 0%

Results for O=C(NCCc1ccccc1O)c1cc2c(cc1[N+](=O)[O-])OCO2 ?
HCV inhibitor: 10%; HCMV inh: 32; VACV mCherry inh: inactive; Vaccinia Venus: -8%; FMDV inh: 4%

How did COc1ccccc1OCC(=O)Nc1cc(S(=O)(=O)N2CCCCC2)ccc1N1CCCCC1 do in these assays?
HCV inhibitor: 25µM*; HCMV inh: -37; FBPA Giardia inh: -15%; VACV mCherry inh: -16%; Vaccinia Venus: -19%; FMDV inh: inconclusive

How did C[C@@H](O)CNC(=O)c1[nH]cnc1C(=O)N[C@H](C)c1ccccc1 do in these assays?
HCMV inh: 7; VACV mCherry inh: -2%; Vaccinia Venus: -17%; FMDV inh: -24%

Results for c1ccc2c(NCCCN3CCOCC3)c3ccccc3nc2c1 ?
HCMV inh: -102*; FBPA Giardia inh: -1%

How did CCn1nc(C)c(CN2CCc3c([nH]c4ccccc34)C2c2ccc(F)c(OC)c2)c1C (stereo not given) do in these assays?
HCV inhibitor: inconclusive; HCMV inh: -76*; FBPA Giardia inh: -13%; VACV mCherry inh: -28%; Vaccinia Venus: -19%; FMDV inh: -9%

What do the screens show for `COc1ccc(NC(=O)CN(C)C(=O)c2cn(-c3ccccc3)nc2-c2ccc(OC)cc2)cc1`?
HCV inhibitor: 0%; HCMV inh: -24; FMDV inh: 5%
